The values that follow come from PubChem BioAssay (Tox21).

The structures appear in SMILES notation. Inconclusive results are not listed. Active and inactive are the calls of the source. The call rests on the fitted dose curve.
On the % scale 0 is the no-effect control and ±100 the full control effect.

Sequence of Retinoic acid receptor RXR-alpha (Homo sapiens) (P19793 whole entry, looked up): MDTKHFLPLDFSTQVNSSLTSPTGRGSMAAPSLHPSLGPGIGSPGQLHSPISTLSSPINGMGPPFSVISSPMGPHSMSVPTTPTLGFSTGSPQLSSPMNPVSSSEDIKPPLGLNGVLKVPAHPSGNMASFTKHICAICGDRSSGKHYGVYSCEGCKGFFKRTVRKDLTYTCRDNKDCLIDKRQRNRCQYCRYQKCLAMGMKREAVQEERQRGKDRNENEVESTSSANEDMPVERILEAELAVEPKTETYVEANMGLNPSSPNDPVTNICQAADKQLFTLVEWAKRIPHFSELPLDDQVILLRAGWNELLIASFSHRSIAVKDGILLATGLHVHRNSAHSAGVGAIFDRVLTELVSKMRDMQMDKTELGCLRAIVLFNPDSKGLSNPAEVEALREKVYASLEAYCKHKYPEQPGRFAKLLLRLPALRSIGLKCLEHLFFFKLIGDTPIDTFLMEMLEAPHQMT

System in one experiment: not listed separately
Kind of experiment: qHTS assay to identify small molecule agonists of the AP-1 signaling pathway (AID 1159526). The conditions noted are these: ME-180 (cervical carcinoma) AP-1-bla reporter, beta-lactamase FRET ratio, 5 h; series mostly up to 76.8 µM; activation: at the top concentration. In general terms: In qHTS, concentration-response curves come from the screen itself.
With `CCN[C@@H](C)Cc1ccccc1`, the “activation” value was -1.88% (inactive). Regarding `O=C(Cl)C(Cl)(Cl)Cl`, the “activation” value is 9.16% (inactive).

For `CCN(CCO)CCn1c(Cc2ccccc2)nc2c1c(=O)n(C)c(=O)n2C`, the “activation” value is 13.7% [at 35.3 µM] (inactive). On the same count and under the same terms, as for `CCOC(=O)C(SP(=S)(OC)OC)c1ccccc1` (stereo not given), the figure is 7.05% (inactive). With `CCOC(=O)NC(C)(C)Cc1ccc(Cl)cc1`, the “activation” value is -0.164% [at 35.3 µM] (inactive). The same measure, in the same setting: under `C=CCc1cc(OC)c2c(c1)OCO2` stands 11.2% (inactive); under `CN1COCN(Cc2cnc(Cl)s2)/C1=N\[N+](=O)[O-]`, 0.426% (inactive); under `NC(=O)CS(=O)C(c1ccccc1)c1ccccc1` (stereo not given), 0.664% [at 35.3 µM] (inactive). As for `CCCCCCCCSC(=O)Oc1cc(Cl)nnc1-c1ccccc1`, the “activation” value was -7.86% (inactive). Regarding `C1CN2CCC1CC2`, the “activation” value is -10.2% [at 35.3 µM] (inactive). Turning to `CCC1(c2ccccc2)C(=O)N(COC)C(=O)N(COC)C1=O`, the “activation” value was -4.46% [at 35.3 µM] (inactive).

Turning to `NNC(N)=O`, the “activation” value is -3.53% (inactive).

`Cc1cccc2sc3nncn3c12`: the “activation” value is -9.25% (inactive). Take `C/C(=N\NC(=O)Nc1cc(F)cc(F)c1)c1ncccc1C(=O)O`: the outcome was inactive. With `CNC(=O)O/N=C(/CSC)C(C)(C)C`, the “activation” value was -0.502% (inactive).

Regarding `COC(=O)c1ccc(CBr)cc1`, the “activation” value is 3.8% (inactive). Regarding `CCN(CC)C1CCCCC1`, the “activation” value is 0.644% (inactive). Consider `CC(C)(N)Cc1ccccc1Cl`, for which the “activation” value is 3.55% [at 35.3 µM] (inactive).

For `CC#Cc1cc(C)nc(Nc2ccccc2)n1`, the “activation” value was -0.16% (inactive). As for `CON(C)C(=O)Nc1ccc(Br)cc1`, the “activation” value was -8.26% (inactive). For the compound `CC1NCCOC1c1ccccc1` (stereo not given), the “activation” value is -3.22% [at 35.3 µM] (inactive).

For a further experiment, the target named is Retinoic acid receptor RXR-alpha (Homo sapiens) (UniProt P19793). The experiment is described as follows: qHTS assay to identify small molecule agonists of the RXR signaling pathway (AID 1159527). Further: nearly all actives have a fitted effect of over 35% in size. The conditions noted are these: HEK293T RXRa-UAS-bla, beta-lactamase ratio, 16 h; series mostly up to 76.8 µM; activation: at the top concentration. Put shortly:
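Fluorescence ratio readout (460 vs 530 nm) from GeneBLAzer RXR-alpha HEK 293T cells after 16 hr compound treatment; cells seeded 5 hr beforehand in low-serum, charcoal-stripped medium.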
In the case of `O=C1CC(=O)NC(=O)N1`, the “activation” value was 11.2% (inactive). Same read-out and setting: as for `CC(C)[N+](C)(CCC(C(N)=O)(c1ccccc1)c1ccccc1)C(C)C`, the figure is -0.36% [at 35.3 µM] (inactive). Turning to `S=C=S`, the “activation” value was -7.07% (inactive). `Cn1c(CCCC(=O)O)nc2cc(N(CCCl)CCCl)ccc21`: the “activation” value is 8.73% [at 35.3 µM] (inactive). As to `CCSC(=O)Cl`, the “activation” value was 7.57% (inactive).

In the case of `CCC(C)(C#N)N=NC(C)(C#N)CC` (stereo not given), the “activation” value was -0.846% (inactive). Take `O=C(Cl)C(Cl)Cl`: the “activation” value was 2.43% (inactive). Turning to `COP(=O)(OC)O/C(C)=C/C(=O)N(C)C`, the “activation” value is 8.88% (inactive). Consider `CON(C)C(=O)Nc1ccc(Br)c(Cl)c1`, for which the “activation” value is -11.9% (inactive). Regarding `COc1ccc(C=O)cc1O`, the “activation” value was -1.39% (inactive). For the compound `CCOC(=O)C(Cl)Cc1cc(-n2nc(C)n(C(F)F)c2=O)c(F)cc1Cl` (stereo not given), the “activation” value was -11% (inactive). As for `CCN[C@@H](C)Cc1ccccc1`, the “activation” value is 4.6% (inactive). Regarding `O=C1C2CC=CCC2C(=O)N1SC(Cl)(Cl)Cl` (stereo not given), the “activation” value was -10.3% (inactive).

Regarding `O=C(Cl)C(Cl)(Cl)Cl`, the “activation” value was -15.5% (inactive). Regarding `CCN(CCO)CCn1c(Cc2ccccc2)nc2c1c(=O)n(C)c(=O)n2C`, the “activation” value was 5.1% [at 35.3 µM] (inactive). `CCOC(=O)C(SP(=S)(OC)OC)c1ccccc1` (stereo not given): the “activation” value is -14.5% (inactive).

For `CCOC(=O)NC(C)(C)Cc1ccc(Cl)cc1`, the “activation” value is -1.46% [at 35.3 µM] (inactive). As for `C=CCc1cc(OC)c2c(c1)OCO2`, the “activation” value is 17.7% (inactive). With `CN1COCN(Cc2cnc(Cl)s2)/C1=N\[N+](=O)[O-]`, the “activation” value is 8.66% (inactive). Same read-out and setting: as for `NC(=O)CS(=O)C(c1ccccc1)c1ccccc1` (stereo not given), the figure is -0.221% [at 35.3 µM] (inactive); as for `CCCCCCCCSC(=O)Oc1cc(Cl)nnc1-c1ccccc1`, 15.7% (inactive); as for `C1CN2CCC1CC2`, 3.94% [at 35.3 µM] (inactive).

In the case of `ClC1=C(Cl)C2(Cl)C(CBr)CC1(Cl)C2(Cl)Cl` (stereo not given), the “activation” value was 0.767% [at 35.3 µM] (inactive).

For `CCC1(c2ccccc2)C(=O)N(COC)C(=O)N(COC)C1=O`, the “activation” value is 9.51% [at 35.3 µM] (inactive). `NNC(N)=O`: the “activation” value was -1.6% (inactive). Still for that read-out and setting: under `Cc1cccc2sc3nncn3c12` stands 12.8% (inactive). As to `C/C(=N\NC(=O)Nc1cc(F)cc(F)c1)c1ncccc1C(=O)O`, the “activation” value was 0.266% (inactive). Same read-out and setting: under `CNC(=O)O/N=C(/CSC)C(C)(C)C` stands 0.387% (inactive); under `COC(=O)c1ccc(CBr)cc1`, -18.5% (inactive); under `CCN(CC)C1CCCCC1`, 4.61% (inactive). In the case of `CC(C)(N)Cc1ccccc1Cl`, the “activation” value was 1.57% [at 35.3 µM] (inactive). On the same count and under the same terms, as for `CC#Cc1cc(C)nc(Nc2ccccc2)n1`, the figure is 6.44% (inactive); as for `CON(C)C(=O)Nc1ccc(Br)cc1`, -5.25% (inactive). In the case of `CC1NCCOC1c1ccccc1` (stereo not given), the “activation” value is 3.26% [at 35.3 µM] (inactive).
